{"source": "paper PMC4081100", "about": "“A DNA-binding-site landscape and regulatory network analysis for NAC transcription factors in Arabidopsis thaliana”", "data": [{"molecular_target": "GST-WRKY1(266-371) (Arabidopsis thaliana, UniProt Q9SI37 266-371)", "sequence (Q9SI37 266-371)": "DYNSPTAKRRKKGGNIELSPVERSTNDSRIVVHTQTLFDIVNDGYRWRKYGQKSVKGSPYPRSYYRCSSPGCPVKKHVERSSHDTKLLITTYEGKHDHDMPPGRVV", "experiment": "universal protein binding microarray (PBM); transcription factors of Arabidopsis thaliana; high values mean tight binding", "conditions": "protein: recombinant; tags: GST; dsDNA, one strand shown", "summary_of_the_method": "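Cells were induced to make GST-tagged NAC-domain, full-length or DNA-binding-domain proteins, and zinc acetate was added for zinc-finger proteins. These proteins were purified on glutathione–Sepharose 4B, quantified by A280 or anti-GST western blot, and applied in duplicate at 200 to 500 nM final to custom all-10-mer Agilent 4 × 180K arrays that primer extension had made double-stranded. Binding is given as the normalised enrichment score (E-score) for scored gapped and ungapped 8-mers.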", "units": {"binding signal": "E-score"}, "values": [{"sequence": "ATGACCGA", "binding signal": 0.405}, {"sequence": "ATGCTGAC", "binding signal": 0.41}, {"sequence": "CTGACCCA", "binding signal": 0.401}, {"sequence": "ACCTTGAC", "binding signal": 0.472}, {"sequence": "CTGACCGA", "binding signal": 0.439}, {"sequence": "CGATGACC", "binding signal": 0.414}, {"sequence": "CCTTGACC", "binding signal": 0.487}, {"sequence": "CCGGTCAG", "binding signal": 0.44}, {"sequence": "GAGTCAGA", "binding signal": 0.419}, {"sequence": "GTCGGTCA", "binding signal": 0.45}, {"sequence": "CGGTCAGA", "binding signal": 0.46}, {"sequence": "ATTGACCC", "binding signal": 0.478}, {"sequence": "CCTGGTCA", "binding signal": 0.454}, {"sequence": "AGTCAGAG", "binding signal": 0.44}, {"sequence": "CGAGTCAA", "binding signal": 0.477}, {"sequence": "CGGTCATA", "binding signal": 0.415}, {"sequence": "AAGACCGG", "binding signal": 0.428}, {"sequence": "CCATTGAC", "binding signal": 0.473}, {"sequence": "AAGTCCAC", "binding signal": 0.418}, {"sequence": "AACGGTCA", "binding signal": 0.435}, {"sequence": "CAAGGTCA", "binding signal": 0.425}, {"sequence": "CAGTCAGC", "binding signal": 0.406}, {"sequence": "CGCTGACC", "binding signal": 0.474}, {"sequence": "CCGGGTCA", "binding signal": 0.443}, {"sequence": "AGTCTTCG", "binding signal": 0.427}, {"sequence": "CCGGTCAA", "binding signal": 0.493}, {"sequence": "TCGAGTCA", "binding signal": 0.417}, {"sequence": "GACCGGTC", "binding signal": 0.445}, {"sequence": "GTCTTTGA", "binding signal": 0.411}, {"sequence": "CTGACCAA", "binding signal": 0.427}, {"sequence": "TCCGGTCA", "binding signal": 0.445}, {"sequence": "GCTGACTA", "binding signal": 0.417}, {"sequence": "TAGGGTCA", "binding signal": 0.42}, {"sequence": "ATGACCGG", "binding signal": 0.407}, {"sequence": "CCCGGTCA", "binding signal": 0.445}, {"sequence": "GACCAGTC", "binding signal": 0.406}, {"sequence": "ATTGACTC", "binding signal": 0.47}, {"sequence": "TGACCCAA", "binding signal": 0.419}]}]}
